# Measurements as given in the supplement of paper PMC6555819.
# Tested on: VDR:RXRa (NR concentration 270 nM, RXRa partner concentration 90 nM)
# Assay: PBM binding z-score (relative to random genomic background probes); higher = stronger binding; sequences stand for … in GC…GCGATTGACAGCGTAGAATGAAGG
# Experimental: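 Protein-binding microarray (Agilent 4x180K custom design, double-stranded 60-nt probes: 5' GC cap, 34-nt variable region, 24-nt constant primer region; full probe sequence given). Purified or IVT nuclear receptor:RXRα heterodimers (3:1 NR:RXRα, mostly 270:90 nM) or homodimers were incubated for 1 h in PBS with 2% milk and no ligand, then detected with Alexa488 antibodies. Fluorescence from o1-orientation probes (~5 replicates averaged) was converted to z-scores against 500 random hg19 background probes. Variable regions are seed direct-repeat (DR0–DR5) sites, all their single-nucleotide variants and half-site ablations.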
row,Sequence,PBM binding z-score
1,TATCAAAGTTCAAAGGTAACGTAAGTATCCACAC,5.28
2,ACTCGGATGACAAAGGTCAGAGCTACGCCAGTGA,3.14
3,ATATGTAGGTTAAGCGTCATTCAGGTTGGTTCGC,0.888
4,TAGCCTAGTTCATGCGGGCCAGTATAGTGTCGGC,1.14
5,GATACAGGGTCAGCTACAGGCCAGAGTATGGAAA,2.55
6,CGTACAAGGTCAAAGGTCAGTGAAGAGATGACGG,6.84
7,TCGTGTAGGTTACGGGGGCATTCAGGGATGAAGA,4.42
8,ATATGTAGTTTATCGGGTCATTCAGTTTGCGCAT,5.19
9,TCTGCTAGGTCAACGTTGGTCAGCTAATCTGCTA,1.46
10,GCTGCTAGGTCAACTGATGGTCAACTAAAGCTCG,2.07
11,TCGCCTAGGTCATGGGCCAGTATACCACGCGAAC,2.09
12,ATCGAAAGGTCGACGAGGTGAGTAAACACCGTTT,5.22
13,ACTCGGAGGACAAAGGTCAGGGCTACGCCAGTGA,3.43
14,CCTCGGAGGTCAACAGGAGGTCAGAGCTGCCAGA,6.19
15,CGTCAAAGGTCAAGGTCAGTGAAAGAGACTCGAA,5.77
16,CTCGAAAGGTCATGCTCAGGTGAGTATACCAAAC,5.69
17,CCTACTGGGCCATTCAGAGGGCATTGATCATATG,0.0939
18,CAAACTAGTTCAAGAGGTCAAAGTCCGCTTCCCG,5.54
19,CCTCGGAGGACAACAGGAGGTCATAGCTGCCAGA,3.57
20,AGAATGAGGTCACCAAAGATCAGGGAAACGCTTG,5.55

row,Sequence,PBM binding z-score
1,GATACGGGGTCAAGGCCAGAGTACGCGTATTGAT,6.27
2,CCGAGTAGGTTACTAGGGGGCATTCAGTGCGAAT,5.13
3,AGAATGAGGTCATACGTAGATCAGGGAAGAAAGT,5.41
4,CGTCCAAGGTCAATGCTAGATCAGTGAAAGCATT,3.51
5,CCGACGGGGGCAAAGGTTACCATACTCAGTACGA,5.11
6,CGAACAAGGTCATTGACAGGACAGTGAATAGTAA,4.88
7,AGAATGAGGTTAAACGTAGATCAGGGAAGAAAGT,2.03
8,TCTAGTTGGTCAAAGGTCACGCACTCGAAATGCG,6.05
9,AGAATGAGGTTACCAAAGGTCAGGGAAACGCTTG,5.67
10,CGAACTAGGTCATTGACAGGACAGTGGATAGTAA,2.15
11,ATATGTAGGTTAGGGTCAGTCAGAAAGTAGGGAA,2.49
12,CCTACTGGGCCAAAGGTGATTGATTCCAATGCTC,0.0696
13,CCTGCTAGGTCAAAGGTCAGCTAAAGCAGCTCGC,5.81
14,ATCGAAAGGTCGTGAGGTAAGTATACAGAAAGGC,3.44
15,AATAAAGGGTCATCGTAGGCCAGAGTACGCACAG,5.33
16,TGTCAAAGTTCAAAGGTGACGTAAGTATCCACAC,5.65
17,CGTCCAAGGTCATAGGAGGTCAATGAAGACAGAT,7.01
18,CGTCCAAGGTCAAAGGTCAATGAAGAGATGACGG,7.06
19,ACTCGGTGGACAAAGGTCAGAGCTACGCCAGTGA,2.91
20,TATACAAGGTCAAAGGCCAGAGTACGAATGTCGA,4.83
